# Structures can show the parent of a compound that is named as a salt.
# Assays:
# Assay in all cases: thermal shift delta Tm vs DMSO control; higher = stronger stabilization (binding)
# Details in all cases: 12.5 µM; protein concentration 2 µM
# LOC_OS04G57630-cb004 = test system: LOC_OS04G57630-cb004
# How it was run: (§1)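 Compounds dissolved in DMSO were added to purified rice kinase domain constructs, which had been expressed in E. coli, for differential scanning fluorimetry. Each well held 19.5 μl of 2 μM kinase in 100 mM potassium phosphate pH 7.5, 150 mM NaCl, 10% glycerol and 5 × SYPRO Orange. Fluorescence was followed from 25°C to 95°C at a rate of 0.05°C/s. Shifts in Boltzmann-fitted melting temperature are triplicate means relative to DMSO-only protein.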
# LOC_OS05G07850-cb002 = test system: LOC_OS05G07850-cb002
# How it was run: as §1
# LOC_OS05G16824-cb004 = test system: LOC_OS05G16824-cb004
# How it was run: as §1
# LOC_OS05G28520-cb001 = test system: LOC_OS05G28520-cb001
# How it was run: as §1
# LOC_OS05G30820-cb001 = test system: LOC_OS05G30820-cb001
# How it was run: as §1
# LOC_OS05G43570-cb004 = test system: LOC_OS05G43570-cb004
# How it was run: as §1
# LOC_OS06G16330-cb003 = test system: LOC_OS06G16330-cb003
# Chain of LOC_OS06G16330-cb003 (as listed by the source): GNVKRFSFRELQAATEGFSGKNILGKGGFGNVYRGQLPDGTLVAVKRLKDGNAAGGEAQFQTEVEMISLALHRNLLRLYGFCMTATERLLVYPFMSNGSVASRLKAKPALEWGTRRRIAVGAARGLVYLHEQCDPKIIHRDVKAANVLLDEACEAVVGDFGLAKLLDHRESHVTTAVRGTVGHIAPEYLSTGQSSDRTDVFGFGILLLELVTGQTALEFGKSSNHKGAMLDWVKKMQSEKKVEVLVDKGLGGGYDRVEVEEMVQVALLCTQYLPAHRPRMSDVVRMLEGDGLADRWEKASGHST
# How it was run: as §1
# LOC_OS06G22820-cb001 = test system: T1, LOC_OS06G22820-cb001
# T1 sequence (whole entry): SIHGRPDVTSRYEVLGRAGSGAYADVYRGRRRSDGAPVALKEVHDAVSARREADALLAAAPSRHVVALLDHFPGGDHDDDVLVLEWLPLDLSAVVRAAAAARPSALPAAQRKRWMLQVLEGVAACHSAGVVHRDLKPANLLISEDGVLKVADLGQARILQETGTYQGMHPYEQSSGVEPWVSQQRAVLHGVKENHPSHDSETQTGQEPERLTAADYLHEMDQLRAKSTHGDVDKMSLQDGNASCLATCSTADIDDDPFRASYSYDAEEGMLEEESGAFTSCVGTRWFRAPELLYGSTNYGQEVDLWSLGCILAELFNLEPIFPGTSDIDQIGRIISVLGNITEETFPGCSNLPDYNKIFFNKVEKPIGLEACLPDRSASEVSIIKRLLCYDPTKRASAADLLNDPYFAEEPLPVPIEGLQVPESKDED
# How it was run: as §1
# LOC_OS07G06570-cb004 = test system: LOC_OS07G06570-cb004
# How it was run: as §1
# LOC_OS07G07230-cb001 = test system: LOC_OS07G07230-cb001
# How it was run: as §1
Compound,thermal shift delta Tm (LOC_OS04G57630-cb004) [°C],thermal shift delta Tm (LOC_OS05G07850-cb002) [°C],thermal shift delta Tm (LOC_OS05G16824-cb004) [°C],thermal shift delta Tm (LOC_OS05G28520-cb001) [°C],thermal shift delta Tm (LOC_OS05G30820-cb001) [°C],thermal shift delta Tm (LOC_OS05G43570-cb004) [°C],thermal shift delta Tm (LOC_OS06G16330-cb003) [°C],thermal shift delta Tm (LOC_OS06G22820-cb001) [°C],thermal shift delta Tm (LOC_OS07G06570-cb004) [°C],thermal shift delta Tm (LOC_OS07G07230-cb001) [°C]
COc1cc2ncnc(Nc3ccc(F)c(Cl)c3)c2cc1OCCCN1CCOCC1 [Gefitinib (ZD1839)],-0.05,9.4,-0.18,0.21,0.41,0.31,2.35,0.63,0.99,0.24
COC(=O)[C@]12CCC(C)(C)C[C@H]1[C@H]1C(=O)C=C3[C@@]4(C)C=C(C#N)C(=O)C(C)(C)[C@@H]4CC[C@@]3(C)[C@]1(C)CC2 [Bardoxolone Methyl],-4.85,-6.24,-7.05,-4.77,0.07,-2.54,-3.91,0.1,0.47,0.11
O=S(=O)(NCCNC/C=C/c1ccc(Br)cc1)c1cccc2cnccc12,-0.1,2.68,-0.59,-0.13,0.53,0.62,0.87,0.31,1.14,0.17
Nc1nc(N)c(N=O)c(OCC2CCCCC2)n1,0.27,8.06,1.8,0.61,0.8,0.23,2.17,0.95,1.43,-0.02
Cc1ccc(NC(=O)c2ccc(CN3CCN(C)CC3)cc2)cc1Nc1nc(-c2cccnc2)cs1 [Masitinib (AB1010)],-0.19,0.62,-4.62,0.59,0.34,0.52,-0.18,0.52,0.98,0.23
CCN(CC)CCNC(=O)c1c(C)[nH]c(/C=C2\C(=O)Nc3ccc(-c4csc(-c5ccccc5)n4)cc32)c1C [Amcasertib (BBI503)],2.36,10.8,12.7,2.76,0.34,0,6.16,0.72,1.73,0.75
C=CC(=O)Nc1ccc2ncnc(Nc3ccc(OCc4cccc(F)c4)c(Cl)c3)c2c1,2.39,1.81,3.11,1.71,0.87,2.77,1.04,2.98,1.79,-0.18
Cn1ncc(Cl)c1-c1cc(C(=O)N[C@H](CN)Cc2ccc(F)c(F)c2)oc1Cl,0.39,1.08,2.91,1.26,0.24,1.04,1.15,0.82,-0.35,-0.13
O=C1CCc2c(Oc3ccc4c(c3)[C@@H]3[C@H](O4)[C@H]3c3nc4cc(C(F)(F)F)ccc4[nH]3)ccnc2N1 [Lifirafenib (BGB-283)],5.81,9.47,-0.92,0.64,0.42,1.09,2.37,1.16,1.23,-0.15
c1ccc(-c2[nH]ncc2-c2ccnc3ccccc23)nc1,0.26,3.02,0.42,0.19,0.24,0.65,-2.93,0.08,0.81,0.53
Nc1ncc(-c2ccnc(Nc3ccncc3)n2)c(CC2CC2)n1,0.81,7.15,0.92,0.45,0.44,0.4,3.58,0.78,1.03,-0.19
Cc1ccc(NC(=O)c2ccc(CN3CCN(C)CC3)cc2)cc1Nc1nccc(-c2cccnc2)n1 [Imatinib Mesylate (STI571)],0.35,2.65,0.21,0.58,0.32,0.49,0.2,0.68,1.07,0.85
CS(=O)(=O)c1cccc(CNc2nc(Nc3ccc4c(c3)CCC(=O)N4)ncc2C(F)(F)F)c1,1.7,8.91,11.1,1.18,2.8,0.96,6.92,0.35,0.43,-0.39
CCN(CC)CCCC(C)Nc1ccnc2cc(Cl)ccc12 (stereo not given) [Chloroquine Phosphate],0.53,0.78,-0.51,0.02,0.51,0.55,-3.04,0.22,0.72,0.52
"Nc1nc2cc(-c3ccc4ncc(C(=O)N5CCOCC5)n4c3)ccc2o1 [Serabelisib (INK-1117,MLN-1117,TAK-117)]",0.92,2.64,6.24,0.55,0.04,0.35,0.24,0.5,1.85,0.61
COc1ccc(S(=O)(=O)N(C(C)=O)c2ccccc2/C=C/c2cc[n+]([O-])cc2)cc1,0.43,0.92,-6.15,0.67,0.66,0.45,0.41,0.58,1.06,0.31
O=C1Nc2ccc(I)cc2/C1=C/c1cc(Br)c(O)c(Br)c1,-0.66,7.59,-3.03,2.07,1.54,0.73,1.63,0.94,1.22,1.47
Cc1c[nH]c2nc(Nc3ccc(N4CCN(C)CC4)c(F)c3)nc(-c3cccc(CC#N)c3)c12,4.89,15,12.3,3.05,0.83,1.16,17.6,-0.11,2.22,0.57
CC[C@@H](N)CNc1ccnc(-c2cc(-c3cnn(C)c3)ccc2O)n1,1.21,8.12,8.38,-0.2,0.07,0.12,4.5,0.55,0.8,0.48
CCOc1cc(N2CCC(O)CC2)ccc1Nc1ncc2c(n1)N(C)c1ccccc1C(=O)N2C,-0.09,1.85,-1.07,0.32,0.48,0.23,0.05,0.49,1.48,0.47

Compound,thermal shift delta Tm (LOC_OS04G57630-cb004) [°C],thermal shift delta Tm (LOC_OS05G07850-cb002) [°C],thermal shift delta Tm (LOC_OS05G16824-cb004) [°C],thermal shift delta Tm (LOC_OS05G28520-cb001) [°C],thermal shift delta Tm (LOC_OS05G30820-cb001) [°C],thermal shift delta Tm (LOC_OS05G43570-cb004) [°C],thermal shift delta Tm (LOC_OS06G16330-cb003) [°C],thermal shift delta Tm (LOC_OS06G22820-cb001) [°C],thermal shift delta Tm (LOC_OS07G06570-cb004) [°C],thermal shift delta Tm (LOC_OS07G07230-cb001) [°C]
CN1CCN(c2ccc(OC(F)(F)F)c(Nc3ncc4c(n3)-c3c(c(C(N)=O)nn3CCO)CC4)c2)CC1,2.32,0.85,-0.84,0.63,0.48,0.54,0.46,0.49,1.36,0.02
Cc1nc2ccc(-n3ncc(C(=O)c4cc5ccccc5[nH]4)c3N)cc2[nH]1,-0.26,2.01,0.01,0.51,0.59,0.2,0.87,0.56,-0.34,0.11
COCCOc1ccc2c(c1)ncn2-c1ccc2cccc(N3CCC(N)CC3)c2n1,6.59,16.7,12.6,-0.07,1.5,0.49,7.19,0.77,1.03,0.19
N#C/C(=C\c1ccc(O)c(O)c1)C(=O)NCc1ccccc1 [AG-490 (Tyrphostin B42)],-1.22,-1.56,-18.1,1.95,0.64,0.9,-0.03,1,2.29,0.61
CCOc1cc2ncc(C#N)c(Nc3ccc(OCc4ccccn4)c(Cl)c3)c2cc1NC(=O)/C=C/CN(C)C [Neratinib (HKI-272)],1.3,2.1,-0.55,0.73,0.56,0.35,0.45,0.9,1.96,0.81
O=C(NOCC1CC1)c1ccc(F)c(F)c1Nc1ccc(I)cc1Cl,0.14,1.54,2.02,1.8,0.63,1.06,0.69,1.27,1.57,0.31
CCn1c(=O)c(-c2ccc(Cl)cc2Cl)cc2cnc(Nc3ccc(N4CCNCC4)c(F)c3)nc21,4.17,10.6,6,2.8,0.68,0.35,6.75,0.87,1.3,4.1
C=CC(=O)Nc1cccc(Oc2nc(Nc3ccc(N4CCN(C)CC4)cc3OC)ncc2Cl)c1,-0.7,8.75,-3.25,0.26,0.41,0.58,-0.17,0.37,0.31,0.24
O=C(c1ccc(/C=C/c2n[nH]c3ccccc23)cc1)N1CCNCC1,3.95,9.5,10.5,2.59,1.8,0.66,7.34,0.53,1.15,0.03
COc1cc(C(=O)N2CCC(N3CCN(C)CC3)CC2)ccc1Nc1ncc2c(n1)N(C)c1ccccc1C(=O)N2C,0.47,4.15,-2.69,0.06,0.42,-1.79,0.93,0.32,0.88,0.74
CCNc1nc(Nc2cc(F)c(C(=O)N3CCOCC3)cc2OC)ncc1C(F)(F)F,0,3.03,1.21,0.71,0.46,0.26,0.76,0.28,0.96,-0.16
CCc1cnn2c(NCc3ccc[n+]([O-])c3)cc(N3CCCC[C@H]3CCO)nc12,-0.16,2,-0.11,0.17,0.37,0.19,-0.11,0.41,0.51,0.3
"Cc1cc(Nc2ncnc3ccc(NC4=NC(C)(C)CO4)cc23)ccc1Oc1ccn2ncnc2c1 [Irbinitinib (ARRY-380, ONT-380)]",0.3,0.8,-0.96,0.07,0.07,0.33,-0.51,0.49,1.27,0.02
O=C1NC(=O)/C(=C/c2ccc3nccc(-c4ccncc4)c3c2)S1,1.23,8.62,0.06,0.11,0.15,0.36,3.51,0.22,1.03,0.79
CSc1cccc(Nc2ncc3cc(-c4c(Cl)cccc4Cl)c(=O)n(C)c3n2)c1,0.15,5.12,1.03,0.64,0.34,0.27,0.34,0.59,0.45,0.66
O=C(Cc1ccc(-c2ccc(OCCN3CCOCC3)cc2)cn1)NCc1ccccc1,0.12,0.35,-2.04,0.32,0.37,0.34,-0.02,0.6,0.25,-0.12
Cn1cc(/C=C2\C(=O)Nc3cccnc32)c2ccccc21,2.07,9.12,10.2,0.86,0.81,0.41,7.67,0.62,1.66,0.42
CCc1nc(-c2cccc(C)c2)c(-c2ccnc(NC(=O)c3ccccc3)c2)s1,0.17,4.1,-0.96,0.55,0.63,-0.08,0.66,0.77,1.16,-0.21
CNc1nc(-c2ccc3c(N)n[nH]c3c2)cc(N2C[C@@H](C(=O)NC3CCCCC3)CC[C@H]2C)n1,0.37,2.19,-1.52,0.81,0.31,0.65,0.1,0.79,1.92,0.33

# Source: the supplement of paper PMC9694430
